# According to article PMC6792352, “Limited Chemical Structural Diversity Found to Modulate Thyroid Hormone Receptor in the Tox21 Chemical Library” (Environmental Health Perspectives, 2019):
# Counter-ions that a name gives are not always drawn.
# Tested on: thyroid hormone receptor (endogenous TRα and TRβ)
# Set-up: species or system GH3-TRE-Luc (rat pituitary); GH3-TRE-Luc luciferase reporter, antagonist mode against 1 nM T3, loss of signal, qHTS
# Conditions: antagonist mode, 1 nM T3, no GH3 cytotoxicity hit, read-out: Average AC50 (uM) GH3-TRE-Antag
row,SMILES,AC50
1,Nc1ccc(N=Nc2ccc(-c3ccc(N=Nc4c(S(=O)(=O)O)cc5cc(S(=O)(=O)O)c(N=Nc6ccccc6)c(O)c5c4N)cc3)cc2)c(N)c1 [C.I. Direct Black 38],14 µM
2,CCOP(=S)(OCC)Oc1ccc(Cl)cc1Cl [Dichlofenthion],71.5 µM
3,C[C@]12CC[C@H]3[C@@H](CCC4=C(Cl)C(=O)CC[C@@]43C)[C@@H]1CC[C@@H]2O [Clostebol],29.2 µM
4,O=C(Nc1ccccc1)Nc1cnns1 [Thidiazuron],76.7 µM
5,O=P(Oc1ccccc1)(Oc1ccccc1)Oc1ccccc1 [Triphenyl phosphate],> 90 µM
6,CCOP(=S)(OCC)SC(CCl)N1C(=O)c2ccccc2C1=O (centres unmarked) [Dialifor],> 90 µM
7,CCC1COC(Cn2cncn2)(c2ccc(Cl)cc2Cl)O1 (centres unmarked) [Etaconazole],36.8 µM
8,"Oc1ccc(Cl)c(Cl)c1Cl [2,3,4-Trichlorophenol]",87.3 µM
9,"Brc1ccc(Oc2cc(Br)c(Br)cc2Br)c(Br)c1 [2,2',4,4',5-Pentabromodiphenyl ether]",39.4 µM
10,CCC(N)Cc1c[nH]c2ccccc12 (centres unmarked) [Etryptamine acetate],43.6 µM
11,OC(c1ccccc1)(c1ccccc1)C1CCNCC1 [Azacyclonol],10.4 µM
12,Clc1cccc(N2CCNCC2)c1 [1-(3-Chlorophenyl)piperazine],20 µM
13,CCCSP(=O)(OCC)Oc1ccc(Br)cc1Cl (centres unmarked) [Profenofos],> 50 µM
14,CCN(CC)c1nc(C)cc(OP(=S)(OC)OC)n1 [Pirimiphos-methyl],57.1 µM
15,Cc1ccc2c(c1)[C@]13CCCC[C@@H]1[C@H](C2)N(C)CC3 [Dimemorfan phosphate],42.3 µM
16,"C[C@]12CCC(=O)C=C1CC[C@@H]1[C@@H]2CC[C@]2(C)C(=O)CC[C@@H]12 [4-Androstene-3,17-dione]",> 50 µM
17,C=CC(=O)OCCO [2-Hydroxyethyl acrylate],51.5 µM

row,SMILES,AC50
1,"Clc1nc(Cl)nc(Cl)n1 [2,4,6-Trichloro-s-triazine]",> 90 µM
2,O=C(O)Cc1ccccc1 [Phenylacetic acid],18.1 µM
3,CC(C)(C)c1ccccc1OP(=O)(Oc1ccccc1)Oc1ccccc1 [tert-Butylphenyl diphenyl phosphate],88.4 µM
4,Nc1ccccc1C(=O)Oc1ccc2ccccc2c1 [Naphthalen-2-yl 2-aminobenzoate],82.4 µM
5,Cn1c(-c2ccccc2)cc(-c2ccccc2)[n+]1C [Difenzoquat metilsulfate],68.7 µM
6,C=C(Cl)CSC(=S)N(CC)CC [Sulfallate],86.5 µM
7,CC(C)(N)Cc1ccc(Cl)cc1 [Chlorphentermine hydrochloride],39.2 µM
8,CCOP(=S)(OCC)Oc1ccc2c(C)c(Cl)c(=O)oc2c1 [Coumaphos],> 50 µM
9,COP(=O)(OC)OC(=CCl)c1cc(Cl)c(Cl)cc1Cl [Tetrachlorovinphos],27.1 µM
10,"Oc1c(Br)cc(Br)cc1Br [2,4,6-Tribromophenol]",> 50 µM
11,C[C@]12CCC(=O)C=C1CC[C@@H]1[C@@H]2CC[C@@]2(C)[C@H]1CC[C@]2(C)O [17-Methyltestosterone],46 µM
12,O=C1C(=O)c2cccc3cccc1c23 [Acenaphthenequinone],76.1 µM
13,c1ccc2c(c1)sc1ccccc12 [Dibenzothiophene],33.4 µM
14,CNC(=O)Oc1cccc(N=CN(C)C)c1 [Formetanate hydrochloride],70.8 µM
15,O=[N+]([O-])c1ccc(Oc2ccc(C(F)(F)F)cc2[N+](=O)[O-])cc1 [Fluorodifen],> 90 µM
16,CCOP(=S)(OCC)Oc1cnc2ccccc2n1 [Quinalphos],55.1 µM

# Same assay, conditions: read-out: Average AC50 (uM) GH3-TRE-Antag; 24 h; antagonist
row,SMILES,AC50
1,Cc1ccc(OP(=O)(Oc2ccc(C)cc2C)Oc2ccc(C)cc2C)c(C)c1 [TXP],70.6 µM
2,Nc1c(Cl)cc([N+](=O)[O-])cc1Cl [Dicloran],91.8 µM
3,C[C@]12CC[C@H]3[C@@H](CCC4=CC(=O)CC[C@@H]43)[C@@H]1CC[C@@H]2O [Nandrolone],32.5 µM
4,O=C1Nc2ccc(Cl)cc2C(c2ccccc2Cl)=NC1O (centres unmarked) [Lorazepam],> 50 µM
5,CC[C@H]1C[C@H]2[C@@H]3CCC4=CC(=O)CC[C@@H]4[C@H]3CC[C@]2(C)[C@H]1O [Oxendolone],21.2 µM
